Measured potencies and affinities stand elsewhere. Inconclusive results are not listed. Active and inactive are the calls of the source.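 Rule for the calls: active = growth inhibition lowering dye signal, with fitted half-maximal dose at most ten times the top valid dose; inconclusive = flat curve inhibiting 30 to 70 percent, or unreliable fit; inactive = the rest, including effects in the opposite direction.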
Experiment: resistant Candida growth with fluconazole co-treatment – CaCi-8 strain, Alamar Blue, dry powder, set 3, dose response (AID 488905)
Settings: C. albicans CaCi-8 + fluconazole, 48 h; series mostly up to 26 µM; activity change, negative = inhibition: at the top concentration

Compound | activity change, negative = inhibition
COCCC(=O)N1CCN(c2ccccn2)CC1 | -18.7% (inactive)
Cn1ccnc1N1CCN(C(=O)c2ccc(Cl)cc2)CC1 | 0.78% (inactive)
COc1cccnc1N1CCN(C(=O)c2ccc(Cl)cc2)CC1 | -27.1% (inactive)
O=C(c1ccc(Cl)cc1)N1CCN(c2cnccn2)CC1 | -3.7% (inactive)
O=C(c1ccc(Cl)cc1)N1CCN(c2cccc(C(F)(F)F)n2)CC1 | -7.96% (inactive)
O=C(c1ccccc1)N1CCN(c2ccccn2)CC1 | -14.1% (inactive)
Cc1cccc(N2CCN(C(=O)c3ccc(Cl)cc3)CC2)n1 | -21.9% (inactive)
